The values below come from PubChem BioAssay (Tox21).

A short description of test [1]: qHTS assay to identify small molecule agonists of the hypoxia (HIF-1) signaling pathway (AID 1224846; active = well fitted activation curve with a large enough effect in the signal ratio in the repeat runs, not every such curve was filed as active; the % refers to the signal ratio). An outline of the steps: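 Hypoxia-pathway activation was scored as increased beta-lactamase from an HRE-controlled reporter in ME-180 cells; plated at 2,000 cells per well with 0.5% dialyzed FBS, they were exposed 17 hrs to compounds and then given CCF4-AM.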
A general note: Quantitative high-throughput screening tests each substance at several concentrations.

Test [2] can be described thus: qHTS assay to identify small molecule agonists of H2AX - cell viability counter screen (AID 1224847; calls by dose curve; note: top concentration of the series differs between compounds; nearly all actives have a fitted effect of over 30% in size). In a few lines: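 CHO-K1 cells plated overnight at 37C, then exposed 3 h at 37C to compounds at 15 concentrations (0.76% DMSO final). Viability by CellTiter-Glo luminescence after 30 min at room temperature.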
Test [3] is described as follows: A CellTox Green Cytotoxicity Assay to monitor cytotoxicity in HEK293 cells - 0 hour (AID 1224869). Note: nearly all actives have a fitted effect of over 50% in size. Note: potency is the fitted concentration of half-maximal effect. An outline of the steps:
(§1)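 Seeding of HEK293 cells together with cytotoxicity dye preceded a 5 h incubation at 37 C/5% CO2. Test compounds in DMSO were then added and fluorescence monitored across 40 h.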

Test [4] in a line: qHTS RealTime-Glo MT Cell Viability Assay in HepG2 cells - 40 hour (AID 1224870). Note: nearly all actives have a fitted effect of over 50% in size. In a few lines: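 HepG2 cells mixed with RealTime-Glo MT reagents (NanoLuc plus cell-permeant prosubstrate) were seeded at 600 cells/well, incubated 5 h at 37 C/5% CO2, then pinned with compounds in DMSO; nonlytic luminescence tracked viability during 40 h treatment.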
A short description of test [5]: qHTS assay to identify small molecule antagonists of the estrogen related receptor (ERR) signaling pathway from Tox21 library (AID 1224848). Note: nearly all actives have a fitted effect of over 50% in size. Note: potency is the fitted concentration of half-maximal effect. In a few lines:
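Cells: ERR line, 2,000/well; 6 h preincubation 37 C/5% CO2. Cpd in DMSO via pin tool; 18 h, 37 C. ONE-Glo, 30 min RT, luminescence.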

The nature of test [6]: qHTS assay to identify small molecule agonists of the estrogen related receptor (ERR) signaling pathway from Tox21 library (AID 1224849; calls by dose curve; note: nearly all actives have a fitted effect of over 15% in size). The settings on record: ERR reporter cell line, ONE-Glo luciferase, 18 h; at 92.4 µM (top of the series) unless noted. An outline of the steps: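 Six hours post-seeding at 37 C/5% CO2, ERR cells receive DMSO-solubilised compounds; after 18 h at 37 C, ONE-Glo reagent is applied and luminescence recorded.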

The nature of test [7]: qHTS RealTime-Glo MT Cell Viability Assay in HepG2 cells - 24 hour (AID 1224867). Note: nearly all actives have a fitted effect of over 50% in size. An outline of the steps: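 HepG2 cells (600/well) were dispensed with RealTime-Glo reagents, incubated 5 h at 37 °C, then treated with compounds in DMSO for up to 40 h. Nonlytic NanoLuc luminescence reflecting viable cells was read at each stated time point.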
The nature of test [8]: qHTS RealTime-Glo MT Cell Viability Assay in HEK293 cells - 32 hour (AID 1224868). For activity change, negative = cytotoxic: top concentration of the series differs between compounds. Note: nearly all actives have a fitted effect of over 50% in size. Note: potency is the fitted concentration of half-maximal effect. In a few lines:
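HEK293 cells seeded with NanoLuc/prosubstrate reagent, rested 5 h at 37 C, then dosed and kept at 37 C up to 40 h. Nonlytic real-time luminescence from viable cells read at 0, 8, 16, 24, 32 and 40 h.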

A short description of test [9]: A CellTox Green Cytotoxicity Assay to monitor cytotoxicity in HEK293 cells - 40 hour (AID 1224871). Note: nearly all actives have a fitted effect of over 45% in size. Note: potency is the fitted concentration of half-maximal effect. In a few lines: as §1
The nature of test [10]: qHTS assay to identify small molecule agonists of H2AX (AID 1224845; active = well fitted activation curve with a large enough effect in the signal ratio in the repeat runs, not every such curve was filed as active; the % refers to the signal ratio). In a few lines: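 Wild-type CHO-K1 cells plated overnight, then exposed 3 hr at 37C to compounds at 15 concentrations (0.76% DMSO). Lysed, then HTRF anti-pH2AX(S139)-cryptate/anti-H2AX-d2 detection after 24 hr at room temperature; emissions 665 and 620 nm.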

Values without a mark were called inactive. Inconclusive results are not listed. Activity calls are given as the source filed them. Unless noted, calls come from the whole dose curve; as a rule, active = well fitted curve in the direction sought with a large enough effect in the repeat runs; inconclusive = weak or mixed curves; inactive = no such curve, though single readings can be large; an effect the other way counts as inactive or inconclusive.
% is set by controls: 0 for no effect and ±100 for the full control effect.

For `CN1C(=S)CN=C(c2ccccc2)c2cc(Cl)ccc21`, the compound was classed as inactive in test [1]. The Potency entry in test [2] and in test [4] was “inactive” each time. Further, in [3], the Potency was 5.35 µM (active).
For the compound `CC(C)(C)OC(=O)c1ncn2c1[C@@H]1CCCN1C(=O)c1c(Br)cccc1-2`, in [1], the result was inactive. Also, the Potency entry in [2], in [7], in test [8], in test [3], in test [4] and in test [9] was “inactive” in each case. In test [5], the Potency was 23.7 µM (active). In addition, in test [6], the activity change, positive = activation is -34.2% [at 42.5 µM].
With `CS(=O)(=O)c1cc(C(F)(F)F)ccc1C(=O)c1cnoc1C1CC1`, in test [1], the call was inactive. For the same compound, the Potency entry in test [2], in test [5], in test [7], in test [8], in [3] and in test [4] was “inactive” in each case. In addition, in [6], the activity change, positive = activation was 9.23%.
On to `Nc1cc(Cl)ccc1O`, for which the compound was classed as inactive in test [1]. In addition, the Potency entry in [2], in test [8], in test [3], in test [4] and in test [9] was “inactive” in each case.
Regarding `c1cc[c]([Hg][c]2ccccc2)cc1`, the Potency entry in [2], in test [7], in [3] and in [4] was “inactive” each time. In addition, the Potency in test [8] was 30.9 µM (active).
Regarding `Clc1cccc(N2CCNCC2)c1`, the Potency entry in test [10], in test [2], in test [7], in test [8], in [3] and in test [4] was “inactive” throughout. Also, the Potency result in test [9] was “inactive”.
On to `CC(C)COP(=O)(OCC(C)C)OCC(C)C`, for which the compound was classed as inactive in [1]. Also, the Potency result in test [5], in test [7], in [8], in [4] and in [9] was “inactive” each time. Moreover, the activity change, positive = activation in test [6] is -2.2%.
Turning to `CN1CCN(C(=O)O[C@H]2c3nccnc3C(=O)N2c2ccc(Cl)cn2)CC1`, the Potency entry in test [10], in test [2], in test [7], in test [8], in [3] and in [4] was “inactive” each time. In addition, the Potency entry in test [9] was “inactive”.
Regarding `CCOP(=S)(Oc1cnc(C(C)(C)C)nc1)OC(C)C` (centres undefined), the compound was called inactive in test [1]. In addition, the activity change, positive = activation in [6] is -20.7%. In addition, the Potency result in [7], in test [8], in test [3] and in [4] was “inactive” throughout.
On to `CCCSP(=S)(OCC)Oc1ccc(Cl)cc1Cl` (centres undefined), for which the compound was classed as inactive in [1]. The Potency result in test [5], in test [8], in [3], in [4] and in test [9] was “inactive” throughout. In addition, in test [6], the activity change, positive = activation is 2.16%.
As to `O=C1OC(CCN2CCCCC2)OC1(c1ccccc1)c1ccccc1` (centres undefined), in test [1], the call was inactive. The Potency result in test [2], in test [8], in test [3] and in test [4] was “inactive” in each case.
As to `CCOP(=S)(OCC)SCSP(=S)(OCC)OCC`, the compound was classed as inactive in test [1]. The Potency result in [2], in test [7], in test [8], in test [3], in test [4] and in test [9] was “inactive” each time.
For `Cc1ccccc1CO[C@@H]1C[C@@]2(C(C)C)CC[C@]1(C)O2`, the result in test [1] was inactive. Also, the Potency result in test [7], in test [8], in test [3] and in test [4] was “inactive” in each case.
Consider `C=C(C)[C@@H]1CC=C(C=O)CC1`, for which, in [1], the call was inactive. Moreover, the Potency result in test [2], in test [5], in test [7], in test [8], in test [4] and in test [9] was “inactive” throughout. Further, the activity change, positive = activation in test [6] was -5.19%.
As for `N#Cc1ccncc1`, in test [1], the compound was classed as inactive. Besides, the Potency entry in [2], in [5], in test [7], in test [8], in test [3] and in test [4] was “inactive” each time. Besides, in test [9], the Potency result was “inactive”. In test [6], the activity change, positive = activation is 5.77%.
`O=C1c2ccccc2C(=O)c2ccccc21`: the activation in test [1] is 0.0544% [at 15.8 µM]. Besides, the figures for the activity change, negative = cytotoxicity in test [2] and in test [7] were 8.07% [at 31.6 µM] and 0.705% [at 15.8 µM], respectively. Also, the activity, negative = inhibition in test [5] was 18.9% [at 19 µM]. In addition, in test [6], the activity change, positive = activation is 10.5% [at 19 µM]. Further, the results for the activity change, negative = cytotoxic in test [8] and in [4] were 15.3% [at 15.8 µM] and 0.48% [at 15.8 µM], respectively. Also, the cytotoxicity in [3] was 6.35% [at 15.8 µM]. Moreover, the cytotoxicity increase in test [9] is -0.882% [at 15.8 µM].
Consider `OC(c1ccccc1)(c1ccccc1)C1CCNCC1`, for which the Potency result in [10], in test [2], in test [7], in [8], in [3] and in [4] was “inactive” in each case. The Potency result in test [9] is “inactive”.
As for `CCN(CC)C(=O)[C@@H]1C=C2c3cccc4[nH]cc(c34)C[C@H]2N(C)C1`, in [1], the outcome was inactive. For the same compound, the Potency entry in test [2], in test [3], in [4] and in test [9] was “inactive” each time. Also, the activity change, positive = activation in [6] was -24.6% [at 240 µM].
As to `CCOP(=S)(OCC)SCSc1ccc(Cl)cc1`, in test [1], the outcome was inactive. Also, the Potency result in test [8], in test [3], in [4] and in test [9] was “inactive” each time.
As for `COc1ccc2c(c1OC)CN1CCc3cc4c(cc3C1C2)OCO4` (centres undefined), the Potency result in [10], in test [7], in test [3] and in test [4] was “inactive” in each case.
`COc1ccc(C(=O)N2CCCC2=O)cc1`: the Potency result in [10], in test [2], in test [7], in test [8], in test [3] and in test [4] was “inactive” each time. In test [9], the Potency entry was “inactive”.
Take `CC(=O)CC(c1ccc(Cl)cc1)c1c(O)c2ccccc2oc1=O` (centres undefined): in test [1], the compound was called inactive. Further, the Potency entry in test [7], in test [8], in [3], in test [4] and in test [9] was “inactive” each time.
Take `O=[N+]([O-])c1ccc2c3c(cccc13)CC2`: in [1], the outcome was inactive. The Potency result in [2], in test [7], in [8], in test [3], in test [4] and in test [9] was “inactive” throughout.
`O=[N+]([O-])c1cc(Cl)c(Cl)c(Cl)c1`: the call in test [1] was inactive. Besides, the Potency entry in test [2], in [7], in test [8], in test [3] and in test [4] was “inactive” each time. In addition, in test [9], the Potency is 21.7 µM (active).
On to `CCOC(=O)C(c1c(O)c2ccccc2oc1=O)c1c(O)c2ccccc2oc1=O`, for which the Potency entry in [10], in test [8], in [4] and in test [9] was “inactive” each time.
Consider `C(CCOCC1CO1)COCC1CO1` (centres undefined), for which the Potency entry in [10], in test [2], in test [7], in [3], in [4] and in [9] was “inactive” each time.
As for `C[C@]12CC[C@H]3[C@@H](CC=C4C[C@@H](O)CC[C@@]43C)[C@@H]1CC[C@@H]2O`, the Potency result in [10], in test [2], in test [8], in [3], in test [4] and in test [9] was “inactive” throughout.
